Records with an inconclusive call do not appear. Activity calls are given as the source filed them. Unless noted, the call rests on the fitted dose curve; in most records, active means well fitted curve in the direction sought with a large enough effect in the repeat runs; inconclusive means weak or mixed curves; inactive means no such curve, though single readings can be large; an effect the other way counts as inactive or inconclusive.
What was measured:
[1] = qHTS assay to identify small molecule agonists of the vitamin D receptor (VDR) signaling pathway - cell viability counter screen (AID 743224); further: series mostly up to about 63 µM; on the % scale 0 is the no-effect control and ±100 the full control effect; nearly all actives have a fitted effect of over 50% in size
Method in brief: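 Luminescence from CellTiter-Glo, read after 30 min at room temperature, reports viability of VDR-bla cells treated with compounds for 16 h at 37C in the wells used for the beta-lactamase FRET read.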

[2] = qHTS assay to identify small molecule antagonists of the vitamin D receptor (VDR) signaling pathway - cell viability counter screen (AID 743225); further: on the % scale 0 is the no-effect control and ±100 the full control effect; nearly all actives have a fitted effect of over 50% in size
Method in brief: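 Parallel cytotoxicity test: VDR-UAS-bla HEK 293T, 3 nM (final) 1-alpha,25-dihydroxyvitamin D3 with test compound, 16 h, 37C. Endpoint is CellTiter-Glo luminescence in the same wells.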

[3] = qHTS assay to identify small molecule agonists of the NFkB signaling pathway (AID 1159509; active means well fitted curve in the direction sought with a large enough effect in the signal ratio in the repeat runs, not every such curve was filed as active; the % refers to the signal ratio; further: series mostly up to about 61 µM; on the % scale 0 is the no-effect control and ±100 the full control effect)
Method in brief: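 NFkB-bla ME-180 cells carry a beta-lactamase reporter under an NF-kB response element. They were plated overnight, then exposed to compounds for 5 h at 37 C. Read-out is LiveBLAzer FRET after 1.5 hr at room temperature (405 nm excitation; 460/530 nm emission).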

[4] = qHTS assay to identify small molecule agonists of the NFkB signaling pathway - cell viability counter screen (AID 1159515; calls by dose curve; further: series mostly up to about 61 µM; on the % scale 0 is the no-effect control and ±100 the full control effect; nearly all actives have a fitted effect of over 55% in size)
Method in brief: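 Luminescence from CellTiter-Glo (30 min, room temperature) gives viability, measured in the same wells as the beta-lactamase reporter read. Cells were NFkB-bla ME-180, 2,000 per well, treated 5 hr with compounds.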

[5] = qHTS assay to identify small molecule agonists of the endoplasmic reticulum stress response signaling pathway (AID 1159516; active means well fitted activation curve with a large enough effect in the signal ratio in the repeat runs, not every such curve was filed as active; the % refers to the signal ratio; further: on the % scale 0 is the no-effect control and ±100 the full control effect)
Method in brief: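 Read-out is beta-lactamase cleavage of a FRET substrate (405 nm excitation; 460 and 530 nm emissions) in ESRE-bla HeLa cells after a 5 hr compound exposure at 37 C. Substrate incubation ran 2 hr at room temperature.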

[6] = qHTS assay to identify small molecule agonists of the endoplasmic reticulum stress response signaling pathway - cell viability counter screen (AID 1159517; calls by dose curve;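 further: HeLa cells carrying an ER stress response element beta-lactamase reporter; series mostly up to about 61 µM; on the % scale 0 is the no-effect control and ±100 the full control effect; nearly all actives have a fitted effect of over 50% in size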)
Method in brief: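 ESRE-bla HeLa cells, 1,500 per well, seeded overnight then treated with compounds for 5 hr at 37 C. After the beta-lactamase read, viability in the same wells is measured by CellTiter-Glo luminescence after 30 min at room temperature.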

[7] = qHTS assay to identify small molecule antagonists of the retinoid-related orphan receptor gamma (ROR-gamma) signaling pathway - cell viability counter screen (AID 1159520); further: on the % scale 0 is the no-effect control and ±100 the full control effect; nearly all actives have a fitted effect of over 50% in size
Method in brief: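 Tet-on ROR gamma CHO cells were given compounds for 2 hr, then doxycycline hyclate at 1 uM final, and incubated 16 hr at 37 C. Viability was measured as ATP content by CellTiter-Glo luminescence.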

[8] = molecular target: Nuclear receptor ROR-gamma (Homo sapiens) (UniProt P51449); assay: qHTS assay to identify small molecule antagonists of the retinoid-related orphan receptor gamma (ROR-gamma) signaling pathway (AID 1159521)
Method in brief: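 Decreased RORE-driven luciferase luminescence indicates antagonism. Tet-on RORγ CHO cells received compound, then 1 uM final doxycycline 2 h later; signal read after 16 h incubation.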

[9] = qHTS assay to identify small molecule agonists of the AP-1 signaling pathway - cell viability counter screen (AID 1159525; calls by dose curve; further: nearly all actives have a fitted effect of over 55% in size)
Method in brief: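 AP-1-bla ME-180 cells in Opti-MEM with 0.5% dialyzed FBS, compound exposure 5 h at 37 C in 15-point titration. Viability read in the same wells as ATP content by CellTiter-Glo luminescence, normalised to tetra-n-octylammonium bromide and DMSO controls.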

[10] = qHTS assay to identify small molecule agonists of the AP-1 signaling pathway (AID 1159526; calls by dose curve; further: on the % scale 0 is the no-effect control and ±100 the full control effect)
[11] = molecular target: Retinoic acid receptor RXR-alpha (Homo sapiens) (UniProt P19793); assay: qHTS assay to identify small molecule agonists of the RXR signaling pathway (AID 1159527; calls by dose curve; further: on the % scale 0 is the no-effect control and ±100 the full control effect; nearly all actives have a fitted effect of over 35% in size)
Method in brief: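 16 hr incubation of compound-treated RXR-alpha-UAS-bla HEK 293T cells (2% charcoal-stripped FBS, 37 C) preceded a 2 hr room-temperature LiveBLAzer FRET substrate step and blue/green fluorescence measurement.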

[12] = qHTS assay to identify small molecule agonists of the RXR signaling pathway - cell viability counter screen (AID 1159529)
Method in brief: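 In this parallel viability measure, GeneBLAzer RXR-alpha HEK 293T cells (2% charcoal-stripped FBS) were given a 5 hr preincubation, treated with compounds 16 hr at 37 C, and read by CellTiter-Glo luminescence.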

[13] = qHTS assay to identify small molecule antagonists of the retinoid acid receptor (RAR) signaling pathway - cell viability counter screen (AID 1159551); further: on the % scale 0 is the no-effect control and ±100 the full control effect; nearly all actives have a fitted effect of over 35% in size
Method in brief: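 Luminescent ATP quantitation (CellTiter-Glo) gave cell viability in C3RL4 cells exposed to test chemicals for 6 h at 37 C alongside 1 uM final retinol.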

[14] = qHTS assay to identify small molecule antagonists of the retinoic acid receptor (RAR) signaling pathway (AID 1159552)
Method in brief: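 C3RL4 RARE-luc cells, overnight plating; retinol 1 uM final added right after compound; 6 hr 37 C; luciferase read at 30 min RT.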

[15] = qHTS assay to identify small molecule agonists of the retinoic acid receptor (RAR) signaling pathway (AID 1159553); further: on the % scale 0 is the no-effect control and ±100 the full control effect
Method in brief: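 Luminescence from a RARE-driven luciferase reporter in C3RL4 cells served as the read-out, measured after 30 min with detection reagent at room temperature. Compounds in DMSO were applied for 6 hr at 37 C following overnight seeding.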

[16] = qHTS assay to identify small molecule antagonists of the estrogen related receptor (ERR) signaling pathway - cell viability counter screen (AID 1224818)
Method in brief: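 Multiplexed counter screen to separate cytotoxic compounds from true ERR modulators. ERR cells received DMSO-dissolved compounds after a 6 h pre-incubation, were exposed 17.5 h at 37 C, then assayed with CellTiter-Fluor fluorescence.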

[17] = qHTS assay to identify small molecule antagonists of the estrogen related receptor signaling pathway with the pleiotropic PPARgamma coactivator (PGC) cell viability counter screen (AID 1224822)
Method in brief: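 Cells: PGC/ERR, 2,000/well, 1536-well format. Pre-incubation 6 h, 37 C/5% CO2. Compound exposure 17.5 h, 37 C. Detection: CellTiter-Fluor, 30 min, fluorescence.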

Sequence of Retinoic acid receptor RXR-alpha (Homo sapiens) (P19793 whole entry, looked up): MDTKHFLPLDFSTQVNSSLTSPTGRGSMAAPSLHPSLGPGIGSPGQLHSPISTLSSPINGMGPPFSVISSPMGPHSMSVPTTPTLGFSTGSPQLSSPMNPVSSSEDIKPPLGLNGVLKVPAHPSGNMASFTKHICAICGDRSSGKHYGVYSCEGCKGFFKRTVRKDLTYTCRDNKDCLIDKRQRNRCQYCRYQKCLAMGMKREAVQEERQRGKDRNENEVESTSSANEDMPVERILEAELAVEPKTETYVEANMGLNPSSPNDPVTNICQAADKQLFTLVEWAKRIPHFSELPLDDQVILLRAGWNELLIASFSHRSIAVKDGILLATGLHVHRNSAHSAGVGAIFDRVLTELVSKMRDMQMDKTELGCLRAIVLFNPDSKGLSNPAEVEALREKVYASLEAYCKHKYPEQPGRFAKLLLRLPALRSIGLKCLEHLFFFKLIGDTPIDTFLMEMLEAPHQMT

ClC(Cl)(Br)Br
inactive: Potency [1] | Potency [2] | outcome [3] | outcome [4] | outcome [5] | outcome [6] | outcome [7] | Potency [8] | Potency [9] | outcome [10] | Potency [11] | Potency [12] | outcome [13] | Potency [14] | Potency [15]

CCN(CC)CCNC(=O)c1cc(S(C)(=O)=O)ccc1OC
inactive: Potency [1] | Potency [2] | outcome [3] | outcome [4] | outcome [5] | outcome [6] | outcome [7] | Potency [8] | Potency [9] | outcome [10] | Potency [11] | Potency [12] | outcome [13] | Potency [14] | outcome [16] | outcome [17]

CC(=O)OCC(=O)[C@@]1(O)CCC2C3CCC4=CC(=O)CC[C@]4(C)C3[C@@H](O)C[C@@]21C (some centres undefined)
inactive: Potency [1] | Potency [2] | outcome [3] | outcome [4] | outcome [5] | outcome [6] | outcome [7] | Potency [8] | Potency [9] | outcome [10] | Potency [11] | Potency [12] | outcome [13] | Potency [14] | Potency [15]

CCC(C)S (centres undefined)
inactive: activity change, negative = cytotoxicity [1] 8.62% [at 2.7 µM] | viability change, negative = cytotoxic [2] 1.2% [at 3.11 µM] | activation [3] 0.0323% [at 3.11 µM] | activity, negative = cytotoxic [4] 6.58% [at 3.12 µM] | activation [5] 2.07% [at 3.11 µM] | activity change, negative = cytotoxicity [6] 12.1% [at 3.11 µM] | activity, negative = cytotoxicity [7] -0.272% [at 3.27 µM] | activity change, negative = inhibition [8] 4.64% [at 3.27 µM] | viability change, negative = cytotoxic [9] 5.51% [at 2.72 µM] | activation [10] -2.17% [at 2.72 µM] | activation [11] 0.574% [at 2.71 µM] | activity change, negative = cytotoxicity [12] 0.658% [at 2.72 µM] | activity change, negative = cytotoxicity [13] 1.76% [at 3.27 µM] | activity, negative = inhibition [14] -4.13% [at 3.27 µM] | activation [15] 1.68% [at 3.75 µM]

CC(=O)CC(C)C
inactive: Potency [1] | outcome [3] | outcome [4] | outcome [5] | outcome [6] | outcome [7] | Potency [8] | Potency [9] | outcome [10] | Potency [11] | Potency [12] | outcome [13] | Potency [14]

NS(=O)(=O)c1ccccc1Cl
inactive: Potency [1] | Potency [2] | outcome [3] | outcome [4] | outcome [5] | outcome [6] | outcome [7] | Potency [8] | Potency [9] | outcome [10] | Potency [11] | Potency [12] | outcome [13] | Potency [14] | Potency [15]

O=C1OC(=O)C2CCCCC12 (centres undefined)
inactive: Potency [2] | outcome [3] | outcome [4] | outcome [5] | outcome [6] | outcome [7] | Potency [8] | Potency [9] | outcome [10] | Potency [11] | Potency [12] | outcome [13] | Potency [14] | Potency [15]

NC(=O)Nc1ccccc1
inactive: Potency [1] | Potency [2] | outcome [3] | outcome [4] | outcome [5] | outcome [6] | outcome [7] | Potency [8] | Potency [9] | outcome [10] | Potency [11] | Potency [12] | outcome [13] | Potency [14] | Potency [15]

CN(C)CCCSc1ccccc1NC(=O)/C=C/c1ccccc1
inactive: Potency [1] | Potency [2] | outcome [3] | outcome [4] | outcome [5] | outcome [6] | outcome [7] | Potency [8] | Potency [9] | outcome [10] | Potency [11] | Potency [12] | outcome [13] | Potency [14] | Potency [15]

CC(=O)OCC(CCn1cnc2cnc(N)nc21)COC(C)=O
inactive: Potency [1] | Potency [2] | outcome [3] | outcome [4] | outcome [5] | outcome [6] | outcome [7] | Potency [8] | Potency [9] | outcome [10] | Potency [11] | Potency [12] | outcome [13] | Potency [14] | outcome [16]

CN(C)CCCNCCCN(C)C
inactive: Potency [1] | outcome [3] | outcome [4] | outcome [5] | outcome [6] | outcome [7] | Potency [8] | Potency [9] | outcome [10] | Potency [11] | Potency [12] | outcome [13] | Potency [14]

O=c1[nH]c(=O)n([C@H]2C[C@H](O)[C@@H](CO)O2)cc1I
inactive: Potency [1] | Potency [2] | outcome [3] | outcome [4] | outcome [5] | outcome [6] | outcome [7] | Potency [8] | Potency [9] | outcome [10] | Potency [11] | Potency [12] | outcome [13] | Potency [14] | Potency [15]

COC(C)(C)CCCC(C)CC=O (centres undefined)
inactive: Potency [1] | Potency [2] | outcome [3] | outcome [4] | outcome [5] | outcome [6] | outcome [7] | Potency [8] | Potency [9] | outcome [10] | Potency [11] | Potency [12] | outcome [13] | Potency [14] | Potency [15]

CS(=O)(=O)O
inactive: Potency [1] | Potency [2] | outcome [3] | outcome [4] | outcome [5] | outcome [6] | outcome [7] | Potency [8] | Potency [9] | outcome [10] | Potency [11] | Potency [12] | outcome [13] | Potency [14] | Potency [15]

O=c1cc(CO)occ1O
inactive: Potency [1] | outcome [3] | outcome [4] | outcome [5] | outcome [6] | outcome [7] | Potency [8] | Potency [9] | outcome [10] | Potency [11] | Potency [12] | outcome [13] | Potency [14]

CC(=O)N(CC(O)CO)c1c(I)c(C(=O)NCCO)c(I)c(C(=O)NCC(O)CO)c1I (centres undefined)
inactive: Potency [1] | Potency [2] | outcome [3] | outcome [4] | outcome [5] | outcome [6] | outcome [7] | Potency [8] | Potency [9] | outcome [10] | Potency [11] | Potency [12] | outcome [13] | Potency [14] | Potency [15]

CCCCOCCOCCOCCCC
inactive: Potency [1] | Potency [2] | outcome [3] | outcome [4] | outcome [5] | outcome [6] | outcome [7] | Potency [8] | Potency [9] | outcome [10] | Potency [11] | Potency [12] | outcome [13] | Potency [14] | Potency [15]

N=C(N)c1ccccc1
inactive: Potency [1] | outcome [3] | outcome [4] | outcome [5] | outcome [6] | outcome [7] | Potency [8] | Potency [9] | outcome [10] | Potency [11] | Potency [12] | outcome [13] | Potency [14] | outcome [16] | outcome [17]
